Most compounds without a hit are left out; they make up all but 12% or so of the library.
JMJD2A Tudor: JMJD2A Tudor domain (human) inhibition | Potency, µM (doses to about 114 µM), inactives show at the highest dose activity change, negative = inhibition, actives largely listed as inhibitors | actives 4.4% (n = 390,000) | O75164 | AlphaScreen JMJD2A-Tudor / H3K4me3 peptide binding; also: % is scaled to controls: 0 for no effect and ±100 for the full control effect; nearly all actives have a fitted effect of over 50% in size
G9a inh: inhibitors of human histone lysine methyltransferase G9a; AID 504332; Potency, µM (top dose mostly 102 µM), without a hit: at the highest dose activity, negative = inhibition, actives largely listed as inhibitors; Q96KQ7; G9a H3K9 monomethylation, AlphaScreen, 2 h; actives 8.8% (n = 350,000); also: % is scaled to controls: 0 for no effect and ±100 for the full control effect; nearly all actives have a fitted effect of over 75% in size
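G9a (20 nM) was preincubated 15 min with compound, then reacted 2 h at room temperature with 500 nM biotin-H3K9 peptide and 20 µM SAM. Monomethyl-H3K9 detected by AlphaScreen using anti-H3K9me1 antibody.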
Sfp inh: blocks B. subtilis Sfp PPTase activity. Q9F4F7. Biochemical Sfp PPTase activity, qHTS. Potency, µM, without a hit: largest response in the series, negative = inhibition, most hits filed as inhibitors. actives 3.5% (n = 310,000);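 also: the enzyme is Sfp with the accession as filed and its product quenches rhodamine fluorescence; 0% = enzyme reaction without inhibitor and -100% = no enzyme wells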
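Step 1, compound plus 15 nM Sfp-PPTase, 15 min, room temperature. Step 2, add rhodamine-CoA (5 uM) and BHQ-2-YbbR (12.5 uM). Step 3, read 525/598 nm fluorescence at 0 and 30 min.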
PLK1 PBD inh: blocks phosphopeptide binding to human PLK1 polo-box domain | AID 720504 | actives 2.8% (n = 360,000) | Potency, µM, inactives show max response, negative = inhibition, actives largely listed as inhibitors | P53350 | Plk1 PBD binding of FITC phosphopeptide, fluorescence polarization; also: series mostly up to about 57 µM; % is scaled to controls: 0 for no effect and ±100 for the full control effect; nearly all actives have a fitted effect of over 65% in size
BAZ2B block: BAZ2B (human) inhibition; Q9UIF8; AlphaScreen BAZ2B-H3K14Ac peptide displacement; Potency, µM (highest dose often 114 µM), without a hit: top-dose activity change, negative = inhibition, actives largely listed as inhibitors; actives 4.4% (n = 360,000); AID 504333; also: % is scaled to controls: 0 for no effect and ±100 for the full control effect; nearly all actives have a fitted effect of over 60% in size
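BAZ2B (50 nM) with biotin-H3(5-23)K14Ac peptide (50 nM) in PBS pH 7.4, 0.01% Tween-20, preformed 30 min, then compound 30 min at room temperature; top concentration 110uM. AlphaScreen streptavidin donor/nickel chelate acceptor beads (10 ug/mL final), 20 min dark, signal read.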
HP1b binding inh: inhibitors of HP1-beta chromodomain binding to methylated histone tails | AlphaScreen HP1-beta / biotin-H3K9me3 peptide binding | Potency, µM (doses to about 114 µM), for the others: at the highest dose activity change, negative = inhibition, actives largely listed as inhibitors | AID 540317 | actives 0.56% (n = 390,000); also: nearly all actives have a fitted effect of over 70% in size
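AlphaScreen: HP1-beta (50 nM) preformed 30 min with biotin-H3(1-18)K9me3 peptide (50 nM) in PBS pH 7.4, 0.01% Tween-20. Compound added for 30 min at RT, then streptavidin donor/nickel chelate acceptor beads (10 ug/mL) for 30 min.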
* hit, by the source's call; ? = inconclusive; / = not tested or not shown; ! = a repeat was not active; [ ] = dose if it differs, or a comment. Calls follow the shape of the dose curve; as a rule, active = well fitted curve in the direction sought with a large enough effect; inconclusive = small, poorly fitted or top-dose-only effect, or another doubt; inactive = no such curve, though single readings can be large; an effect the other way counts as inactive or inconclusive. Potency is read from the fitted curve at half-maximal effect.

SMILES	JMJD2A Tudor	G9a inh	Sfp inh	PLK1 PBD inh	BAZ2B block	HP1b binding inh
CN(C)CCN(C(=O)c1ccc2c(c1)OCCO2)c1nc2cc3c(cc2s1)OCO3	?	/	-10%	-11%	?	-25%
COc1ccc(N2C(=O)C3C(C2=O)C3(c2ccccc2)c2ccccc2)cc1 (stereo not given)	-14%	10%	2%	1%	-5%	23%
CCC(C)NC(=O)c1c(C)oc2nc(C)nc(N3CCOCC3)c12 (stereo not given)	5%	-14%[59 µM]	/	/	10%[57.1 µM]	37%
O=C(N/N=C/c1ccc([N+](=O)[O-])cc1)c1cccc(N2CCCC2=O)c1	-10%	?	-1%	-5%	79µM*	11%
COCC(=O)Nc1cc(C)cn(Cc2c(F)cccc2Cl)c1=O	?	7%	15%	3.4µM*	-25%	17%
CCOC(=O)c1c(NC(=S)Nc2ccc(Cl)cc2)sc(C)c1C	-10%	?	-8%	-15%	-1%	-1%
CC(C(=O)Nc1ccccc1-c1ccccc1)N(C)Cc1nc2ccccc2c(=O)[nH]1 (stereo not given)	-32%[11.4 µM]	12%	?	6.7µM*	-9%	?
COC(=O)CC1C(=O)NCCN1C(=O)CSc1nc2ccccc2s1 (stereo not given)	-35%	7.1µM*	71µM*	13µM*	/	11%
CSc1ccc(Cl)c(C(=O)Nc2ccc(N3CCOCC3)cc2)c1	-34%	50µM*	-6%	-12%	?	2%
O=C(OCc1ccco1)c1ccc(S(=O)(=O)N2CCCCC2)cc1	79µM*	?	22µM*	-27%	50µM*	-3%
Oc1ccc(/C=N/Nc2ccnc3cc(Cl)ccc23)c(O)c1O	?	22µM*	45µM*	2.1µM*	45µM*	-37%[57 µM]
CCNC(=O)C1(C)CCCN(C(=O)c2cc(C)nn2C(C)(C)C)C1 (stereo not given)	/	/	/	-8%	/	/
C/C=C/C=C\C(=O)Nc1cccc(C2=NOC3(C2)C[C@@H](C(N)=O)N(C(=O)/C(C)=C/C)C3)c1 (stereo not given in full)	?	-6%[12.7 µM]	25µM*	-14%	-8%	-25%
Nn1c(-c2ccccn2)nnc1-c1ccccn1	79µM*	16%[12.7 µM]	2%	-1%	32µM*	40%
Nc1nc(NC(=O)c2ccc(Cl)cc2)nn1-c1ccccc1	-18%	0%[59 µM]	2%	2%	?	26%
Cc1ccc(CNc2nc(-c3cccnc3)nc3ccccc23)cc1	-21%	-45%	89µM*	2%	-15%	32%
CN(C)c1ccc(CNC(=O)c2ccc3c(c2)N(C)C(=O)C2CCCCN32)cc1 (stereo not given)	45µM*	18µM*	/	/	45µM*	-2%[57 µM]
O=C(CN1C(=O)NC2(CCCCC2)C1=O)N1CCN(S(=O)(=O)c2ccc(Cl)s2)CC1	-22%	18µM*	/	0%	12%	-6%
CC1CN(c2nc3ccccc3nc2SCC(=O)Nc2ccc(F)cc2)CC(C)O1 (stereo not given)	-1%	/	-9%	-6%	5%	60%
CC1(OC(=O)c2ccc(Cl)nc2)C(=O)C=C2C=C3CCCN3C=C2C1=O (stereo not given)	45µM*	-32%[59 µM]	?	?	?	?
COc1ccc(C2CC(=O)c3sc(NC(C)=O)nc3C2)cc1 (stereo not given)	-21%	40µM*	-18%	?	-5%	-10%
O=C1CCCC(=O)N1c1ccc(N2CCN(c3ccc([N+](=O)[O-])cc3)CC2)c([N+](=O)[O-])c1	/	-5%	0%	/	-5%	/
O=C(Nc1ccc2cn[nH]c2c1)c1c(Cl)cccc1Cl	?	1.8µM*	40µM*	?	50µM*	1%
CN(CC(=O)Nc1ncn[nH]1)S(=O)(=O)c1ccc(Cl)cc1	?	89µM*	11%	1%	50µM*	30%
CC(=O)c1cc(NC(=O)c2cccc(C(F)(F)F)c2)c(=O)oc1/C=C/N(C)C	-9%	10%	5%	9%	-5%	21%
COc1ncnc2c1sc1nc(-c3ccccc3)c3c(c12)CCCC3	21%	28%[59 µM]	?	7%	14%	54%
C=CCNC(=O)/C(=C/c1ccco1)NC(=O)c1ccc(Br)o1	-8%	?	10µM*	-12%	-19%	29%
